# Rows were chosen to be rich in hits. Some 2.4% of all compounds tested hit in one or more screens of this group.
# Pol kappa inh = inhibitors of human DNA polymerase kappa. AID 588579. Q9UBT6. purified Pol kappa, fluorescent DNA synthesis assay, 10 min. 0.53% of 400,000 active. Potency, µM (highest dose often 107 µM), without a hit: at the highest dose activity, negative = inhibition, hits mostly inhibitors; note: % is set by controls: 0 for no effect and ±100 for the full control effect
#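 Readout: fluorescence, taken kinetically at 0 and 10 min. Conditions: 10 nM Pol kappa, 15 min RT compound preincubation, 50 nM substrate final. Controls: enzyme-free buffer wells.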
# FEN1 inhibitor = blocks human flap endonuclease 1 | P39748 | Potency, µM (doses to about 114 µM), inactives show at the top dose activity change, negative = inhibition, most hits filed as inhibitors | 0.35% of 390,000 active | Recombinant FEN1 flap cleavage, fluorescence, 15 min; note: % is set by controls: 0 for no effect and ±100 for the full control effect; nearly all actives have a fitted effect of over 65% in size
#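 FEN1 at 10 nM, compound pretreatment for 15 min (room temperature), 50 nM final substrate to initiate; endpoint reads at 0 and 15 min; DMSO-only plates used as vehicle background.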
# WRN helicase inh = blocks human WRN helicase; Q14191; WRN helicase unwinding, fluorescent forked duplex, kinetic; Potency, µM (highest dose often 114 µM), inactives show top-dose activity change, negative = inhibition, hits mostly inhibitors; 0.46% of 360,000 active; AID 651768; note: % is set by controls: 0 for no effect and ±100 for the full control effect; nearly all actives have a fitted effect of over 55% in size
#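 WRN at 20 nM final was preincubated with compound for 15 min at room temperature; reaction started with 100 nM forked duplex oligonucleotide carrying fluorophore and quencher plus 2 mM ATP (final). Unwinding followed kinetically by red fluorescence (ex 525/em 598 nm).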
# POLB inh = DNA polymerase beta (human) inhibition | P06746 | Potency, µM (top dose mostly 114 µM), without a hit: top-dose activity change, negative = inhibition, usual class: inhibitors | 1.3% of 340,000 active | Pol beta primer extension/strand displacement, fluorescence kinetic; note: % is set by controls: 0 for no effect and ±100 for the full control effect
#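 Kinetic readout of DNA synthesis with strand displacement by Pol beta. Compound and 10 nM enzyme sit 15 min at room temperature; 50 nM substrate starts the reaction, read immediately and at 10 min.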
# Pol eta inh = DNA polymerase eta (human) inhibition; Q9Y253; Potency, µM (titrated, usually from 114 µM), inactives show top-dose activity change, negative = inhibition, actives largely listed as inhibitors; 1.2% of 390,000 active; recombinant Pol eta, fluorescent DNA replication assay; note: % is set by controls: 0 for no effect and ±100 for the full control effect
# Target sequence (Q9Y253 whole entry, looked up): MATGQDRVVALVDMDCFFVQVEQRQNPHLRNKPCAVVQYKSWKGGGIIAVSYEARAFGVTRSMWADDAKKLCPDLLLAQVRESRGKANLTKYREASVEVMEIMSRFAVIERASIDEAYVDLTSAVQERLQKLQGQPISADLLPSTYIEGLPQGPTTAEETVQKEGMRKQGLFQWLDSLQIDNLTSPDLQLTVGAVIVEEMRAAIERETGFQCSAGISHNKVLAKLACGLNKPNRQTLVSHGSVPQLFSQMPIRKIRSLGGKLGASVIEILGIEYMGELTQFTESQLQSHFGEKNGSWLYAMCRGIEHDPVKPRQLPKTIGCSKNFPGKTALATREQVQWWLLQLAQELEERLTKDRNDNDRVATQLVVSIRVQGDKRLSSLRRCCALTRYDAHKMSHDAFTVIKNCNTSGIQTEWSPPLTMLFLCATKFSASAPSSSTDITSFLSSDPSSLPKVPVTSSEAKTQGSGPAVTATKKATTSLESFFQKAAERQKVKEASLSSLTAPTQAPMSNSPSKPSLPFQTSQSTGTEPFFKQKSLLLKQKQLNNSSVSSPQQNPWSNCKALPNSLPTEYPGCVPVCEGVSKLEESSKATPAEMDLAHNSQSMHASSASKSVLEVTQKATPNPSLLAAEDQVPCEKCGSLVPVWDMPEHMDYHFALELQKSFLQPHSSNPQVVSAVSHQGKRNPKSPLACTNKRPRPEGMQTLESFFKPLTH
#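 Pol eta (10 nM) was preincubated with compounds for 15 min at room temperature, after which fluorescent replication substrate (50 nM final) was added to start the reaction. Fluorescence was read kinetically at 0 and 10 min.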
# POLI inh = DNA polymerase iota (human) inhibition. Q9UNA4. Potency, µM (highest dose often 115 µM), without a hit: top-dose activity, negative = inhibition, hits mostly inhibitors. 1% of 390,000 active. Pol iota fluorescent replication assay, 10 min
#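 Fluorescent replication assay read twice, at 0 min and 10 min after adding 50 nM (final) substrate. Enzyme (10 nM) and compounds were first incubated 15 min at room temperature; enzyme-free buffer wells were negative controls.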
# Active calls of the source: *; ? = inconclusive; / = no result given; [ ] = remark or other dose. Calls come from the whole dose curve; as a rule, active = well fitted curve in the direction sought with a large enough effect; inconclusive = small, poorly fitted or top-dose-only effect, or another doubt; inactive = no such curve, though single readings can be large; an effect the other way counts as inactive or inconclusive. Potency is the fitted concentration of half-maximal effect.
SMILES,Pol kappa inh,FEN1 inhibitor,WRN helicase inh,POLB inh,Pol eta inh,POLI inh
Nc1nc(=S)ss1,-12%,-27%,-31%,/,-2%,28µM*
c1ccc(C2CSc3ccccc3N2)cc1 (centres undefined),-8%,-15%,7%,-10%,-8%,9%
CC(C)[C@H](CN1CCC[C@H]1CN1C(N)=NC[C@@H]1Cc1ccccc1)N1C[C@@H](Cc2ccccc2)N(CCc2ccc(Cl)c(Cl)c2)C1=N,-16%,-31%,?,/,-11%,?
Cc1cc(=O)n(CCCc2ccccc2)[nH]1,12%,8%,2%,/,-13%,10µM*
Cc1cc(C)cc(OCCCC(=O)O)c1,-5%,-1%,-12%,-25%,-1%,12%
Cc1cc(C)nc(NS(=O)(=O)c2ccc(NC(=O)c3nn(-c4ccccc4)ccc3=O)cc2)n1,-1%,22%,-8%,2%,-14%,19%
O=C(NCCc1c[nH]c2ccccc12)OCCSS(=O)(=O)O,-19%,-1%,-9%,5%,-7%,25µM*
CCOc1cc(C(=O)N/N=C/C(Br)=C/c2ccccc2)cc(OCC)c1OCC,-6%,3%,1%,-1%,-1%,116%
CCOC(=O)/C(=C\c1cccc(O)c1)c1nc2sc(C)c(C)c2c(=O)[nH]1,-9%,-6%,?,-29%,-20%,18µM*
O=C(Nc1ccc(C(F)(F)F)cc1)c1cc(S(=O)(=O)NC2CCCCC2)ccc1F,-8%[60.1 µM],-24%,/,1%,-20%,16%
Cc1nnc(NC(=O)C2CCN(S(=O)(=O)c3cc([N+](=O)[O-])ccc3Cl)CC2)o1,0%,18%,7%,/,-19%,18%
Cc1cc(C)cc(-c2nnc(SCC(=O)c3ccc4c(c3)OCCO4)o2)c1,-7%,-2%,-2%,1%,-10%,8%
O=C(NC1CCCCCC1)C1CCC(CNS(=O)(=O)c2ccc(Br)s2)CC1 (centres undefined),-8%,1%,6%,3%,-3%,135%
COc1cccc(-c2nc3c(c(SCC(=O)N4CCOCC4)n2)Cc2c(CO)cnc(C)c2O3)c1,-38%,?,-25%,-9%,-14%,79µM*
CCO/C=C1\SC(=S)N(c2ccc(Cl)cc2)C1=O,-15%,1%,?,?,-9%,25µM*
CNC(CC(=O)c1ccc([N+](=O)[O-])cc1)C(Cl)(Cl)Cl (centres undefined),-5%,2%,45µM*,30%,-9%,11%
CCN(CC)c1ccc(CNc2nc3ccccc3n2C(C)C)cc1,-14%,-1%,-6%,1%,-12%,-8%
C[C@@H]1CN([C@H](C)CO)C(=O)CCCn2cc(nn2)CO[C@H]1CN(C)C(=O)Nc1ccc(C(F)(F)F)cc1,/,/,-4%,/,-3%,/
CCN(CC)CCn1nc2c3c(cccc3c1=O)-c1ccccc1-2,-64%,?,-1%[11.6 µM],10µM*,-10%,?
O=C1SCC(c2ccc(Cl)cc2Cl)=NN1Cc1nnc(-c2ccccc2)o1,0%,17%,0%,15%,-11%,12%
O=c1c(-c2ccc(Cl)cc2)coc2c(CN3CCOCC3)c(O)ccc12,-12%,0%,1%,13%,-15%,1%
C/C(CC(=O)Nc1cccc(Cl)c1Cl)=N\NC(=O)c1ccccc1C,1%,13%,-8%,50µM*,-12%,9%
COc1ccccc1N1CC(C(=O)OC(C)C(=O)N2CCCc3ccccc32)CC1=O (centres undefined),-13%,5%,1%[57.1 µM],2%,-13%,41%
Cc1ccc(-c2nc3ncccc3o2)cc1NC(=O)c1ccccc1Br,-5%,-4%,/,-23%,-25%,35%
COC(=O)CCSc1cc(NCCOC(C)=O)c([N+](=O)[O-])c2nonc12,-7%,?,-13%,-10%,?,?
SMILES,Pol kappa inh,FEN1 inhibitor,WRN helicase inh,POLB inh,Pol eta inh,POLI inh
Cc1ccccc1-c1cc(C(=O)N2CCCC2)c2ccccc2n1,?,1%,-22%,?,?,25µM*
O=C(Cn1nnc(-c2ccc(Cl)cc2)n1)NC1CCS(=O)(=O)C1 (centres undefined),-1%,1%,3%,/,-19%,38%
Cc1ccc(-c2cc(C(=O)Nc3nccs3)c3ccccc3n2)o1,-6%,-11%,-30%,25µM*,?,?
CC1=C(c2ccc(C(C)C)cc2)S(=O)(=O)N=C1N1CCC(C(=O)NCc2ccco2)CC1,2%,-1%,/,-2%,/,19%
Cn1cc(S(=O)(=O)CC(=O)N2CCCc3ccccc32)c2ccccc21,-1%,21%,-3%,28%,-1%,8%
O=C(CCc1nc2ccccc2c(=O)[nH]1)NCC(=O)Nc1ccc(F)c(F)c1,-11%,1%,2%,/,-7%,27%
COc1cc(C(=O)OCC(=O)N2CCCC2=O)cc(OC)c1C,?,-12%,-19%,/,32µM*,?
O=c1cc(CSc2nnnn2-c2ccccc2)[nH]c2[nH]n(-c3ccccc3)c(=O)c12,40µM*,-4%,-13%[57.1 µM],-8%,13%,?
CC(C)C(=O)Nc1cccc(N2CCN(CCCN3C(=O)C4CCCCN4C3=O)CC2)c1 (centres undefined),-19%,?,-15%,/,4%,13µM*
COC(=O)C1=CO[C@@H](O[C@H]2OC(CO)C(O)C(O)C2O)C2C1CC(O)C2C (some centres undefined),-11%[60.1 µM],/,/,/,/,/
Nc1ccc(OC(=O)Nc2ccc(O)cc2)cc1,-8%,-13%,-14%,32%,-13%,20µM*
Cc1nc(NCCc2ccccc2)c2nnn(Cc3ccccc3)c2n1,-18%,-1%,3%,2%,-4%,-19%
COc1ccc(NC(=O)c2cc(-c3ccc(C)o3)nc3ccccc23)cc1OC,?,-8%,-26%[57.1 µM],35µM*,?,?
CCc1ccc(NC(=O)C(C)OC(=O)c2ccc(NS(=O)(=O)c3ccc(C)c([N+](=O)[O-])c3)cc2)cc1 (centres undefined),?,-12%,-2%[11.6 µM],-2%,79µM*,?
CCCCCCC(=O)N(O)C1CC(=O)N(c2ccc(Br)cc2)C1=O (centres undefined),-2%,-6%,0%,0%,-9%,1%
